Bioassay records deposited in PubChem by National Center for Advancing Translational Sciences (NCATS).
Hits are enriched below; roughly 19% of the tested compounds scored in any of these assays.
HT1080 IDH1KD tx = HT-1080 IDH1 knockdown cell toxicity (counter line) | HT-1080 IDH1 knockdown viability, ATP luminescence, 48 h | Potency, µM (titrated, usually from 46.1 µM), for inactives: at the highest dose activity, negative = toxicity, actives largely listed as cytotoxic | 2% of 360,000 active;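 further: potency means the concentration at half of the fitted maximal effect; 0% = DMSO wells and -100% = cell-free medium wells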
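Viability of IDH1-knockdown HT-1080 fibrosarcoma cells was assessed by CellTiter-Glo after 48 h at 37 °C with titrated compound; concentration-effect curves were classified by fit quality and response size.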
IL1B secr inh = blocks inflammasome-driven IL-1 beta release; 4.7% of 360,000 active; THP-1 LPS/ATP IL-1B secretion, AlphaLISA, 16 h; stronger effect = lower value; activity change, % at 57.5 µM; in the data active means activity change below about -50%; inconclusive means mostly about -30% to -49%
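Secreted IL-1B measured by AlphaLISA bead assay after 16 h compound exposure of THP-1 cells; compounds (final up to 57.5 uM) added 1 h before LPS (250 ng/mL) and ATP (1.25 mM) stimulation; lower signal means less secretion.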
ELG1 DNA repair = ELG1-dependent DNA repair inhibition. 2.3% of 330,000 active. Potency, µM (doses to about 46.1 µM), without a hit: at the top dose activity change, negative = inhibition, actives largely listed as inhibitors. HEK293T ELG1-luciferase reporter, luminescence, 16 h; DNA damage induced by 5-fluorouridine; further: potency means the concentration at half of the fitted maximal effect; nearly all actives have a fitted effect of over 55% in size
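HEK293T cells expressing luciferase-tagged ELG1 (2,000/well) received 5-Fluorouridine plus compound or DMSO for 16 hr at 37 °C. Luciferase was read by ONE-Glo luminescence after 30 min at room temperature.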
HT1080NT lethal = kills 2HG-producing HT-1080-NT fibrosarcoma cells; HT-1080-NT fibrosarcoma viability, CellTiter-Glo ATP luminescence, 48 h; Potency, µM (top dose mostly 46.1 µM), for inactives: at the top dose activity, negative = less viability, hits mostly cytotoxic; 1.6% of 360,000 active;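 further: NT is the 2HG producing partner of a matched IDH1 knockdown line; potency means the concentration at half of the fitted maximal effect; 0% = DMSO-treated cells and -100% = media-only wells without cells; nearly all actives have a fitted effect of over 55% in size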
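Read-out is CellTiter-Glo luminescence after 10 minutes at room temperature, following 48 hours' compound treatment of HT-1080-NT cells (750 cells/well, RPMI, 5% FBS, 37 degrees C).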
TDP1 cell noCPT = qHTS for Inhibitors of human tyrosyl-DNA phosphodiesterase 1 (TDP1): qHTS in cells in absence of CPT. DT40 Tdp1-/- hTDP1 cells, no CPT, ATP luminescence, 48 h. Potency, µM (top dose mostly 46.2 µM), inactives show at the highest dose activity change, negative = growth inhibition, actives largely listed as inhibitors. 15% of 420,000 active; further: potency means the concentration at half of the fitted maximal effect; nearly all actives have a fitted effect of over 55% in size
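No-CPT arm: Tdp1-/-;hTDP1 DT40 cells (400/well) plus compounds, incubated ≥48 hr at 37 °C. Readout CellTiter-Glo luminescence.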
DT40 TDP1 CPT = DT40-hTDP1 cell growth loss with CPT. Potency, µM (highest dose often 46.2 µM), for inactives: top-dose activity change, negative = growth inhibition, actives largely listed as inhibitors. 12% of 420,000 active. chicken DT40 Tdp1-/-;hTDP1 cells + 20 nM CPT, ATP luminescence, 48 h; further: potency means the concentration at half of the fitted maximal effect; nearly all actives have a fitted effect of over 55% in size
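Cell growth measured by CellTiter-Glo luminescence after a minimum 48 h, 37 C compound exposure with 20 nM CPT in Tdp1-knockout DT40 cells stably expressing hTDP1, seeded 400/well; qHTS titration format.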
* marks the source's active call; other numbers are inactive results; i = inactive; ? = inconclusive; . = no result given; ! = not active in a repeat; [ ] = remark or other dose. Unless noted, the call rests on the fitted dose curve; in most records, active means well fitted curve in the direction sought with a large enough effect; inconclusive means small, poorly fitted or top-dose-only effect, or another doubt; inactive means no such curve, though single readings can be large; an effect the other way counts as inactive or inconclusive. Unless noted, on the % scale 0 is the no-effect control and ±100 the full control effect.

SMILES	HT1080 IDH1KD tx	IL1B secr inh	ELG1 DNA repair	HT1080NT lethal	TDP1 cell noCPT	DT40 TDP1 CPT
O=C(Nc1cccc(-c2nc3ccccc3s2)c1)c1cc(=O)c2ccccc2o1	14%	0	9.2µM*	8%	2.1µM*	?
COc1cc(C(CC(=O)N2CCOCC2)c2c(OC)cc(OC)c3ccc(=O)oc23)cc(OC)c1OC (stereo not given)	0%	-7	?	-2%	-1%	6%
O=C1NC(c2ccccc2Cl)Nc2ccccc21 (stereo not given)	?	63	-7%	?	18µM*	?
COc1ccc(CSc2ccc(-c3nc4ccccn4c3NCc3ccccc3)cc2OC)cc1	-2%	?	?	-25%	8.2µM*	9.2µM*
CCOc1ccc(CCNC(=O)c2c(C)nn(-c3ccccc3)c2Cl)cc1OCC	-7%	26	-1%	-7%	?	16µM*
CCN(C(=O)COC(=O)/C=C/c1cccc(Br)c1)C1CCS(=O)(=O)C1 (stereo not given)	0%	i	-24%	-2%	-10%	3%
CCOc1c(S(=O)(=O)NC2CC(C)(C)NC(C)(C)C2)ccc(Cl)c1Cl	-26%	?	-6%	-15%	?	?
O=C(Cc1ccc(Cl)cc1Cl)Nc1ccc(OC(F)F)c(Cl)c1	1%	-11	-2%	9%	?	?
Cc1cccc(N2CCN(C(=O)c3noc4c3COc3ccc(C)cc3-4)CC2C)c1 (stereo not given)	9%	-3	10%	5%	23µM*	?
Cc1ccc(S(=O)(=O)N2CCCC2)cc1C(=O)N1CCN(Cc2ccccc2)CC1	3%	-14	-1%	0%	?	-20%
COc1ccc(NC(=O)CSc2nc3n[nH]c(C)c3c(=N)n2-c2ccc(Cl)c(C)c2)cc1OC	16%	-19	-4%	7%	?	-16%
CCN(CC)S(=O)(=O)c1ccc(C(=O)OCCN2C(=O)c3cccc4c(N5CCOCC5)ccc(c34)C2=O)cc1	23%	10	?	24%	18µM*	?
COc1ccc2cc(C3CC(c4ccco4)=NN3C(=O)CCC(=O)O)c(Cl)nc2c1 (stereo not given)	17%	-1	8%	10%	?	-19%
Cc1ccc(NC(=O)Cc2ccc(-c3ccccc3)cc2)nc1	-9%	-60*	?	?	-27%	?
Cc1ccc(C(=O)C(C)OC(=O)CN2C(=O)NC3(CCCC3)C2=O)cc1C (stereo not given)	-1%	6	?	0%	-6%	-1%
O=C(NC(=S)N1CCN(c2ccc(Cl)cc2[N+](=O)[O-])CC1)c1ccco1	-12%	12	-4%	-11%	?	?
COc1cc2c(cc1NC(=O)c1cc(-c3ccncc3)nc3ccc(C)cc13)oc1ccccc12	3%	4	-4%	9%	?	23µM*
CCC(C)Sc1ccc(-c2nc3cc(C)ccn3c2NC2CCCCC2)cc1 (stereo not given)	?	-66*!	4%	21µM*	15µM*	23µM*
CCC1CCc2sc(C(=O)NCc3ccccn3)cc2C1 (stereo not given)	?	-11	?	-25%	10µM*	15µM*
Cc1ccc(NC(=O)c2cccc(N3CCCS3(=O)=O)c2)cc1	.	.	.	.	-13%	?
CCC1CN(CCNC(=O)c2ccccc2-n2cccn2)Cc2cc(OC)ccc2O1 (stereo not given)	.	.	.	.	-1%	-7%[9.04 µM]
Cc1cc(C)c(C(=O)Nc2ccccc2)c(SCC(=O)Nc2ccc(Br)cc2C)n1	.	.	.	.	23µM*	16µM*
COc1cc(-c2cc(NC(C)=O)c3ncc(-c4cc(OC)c(OC)c(OC)c4)n3c2)cc(OC)c1OC	13µM*	-1	.	23µM*	7.3µM*	8.2µM*
COc1ccccc1C1c2[nH]c3ccccc3c2CCN1Cc1cnc(C)s1 (stereo not given)	0%	6	?	0%	18µM*	?
Cc1ccc(NC(=O)COC(=O)c2ccccc2OCC(=O)Nc2ccc(Br)cc2)c(Br)c1	-4%	.	.	-1%	-21%	-14%
SMILES	HT1080 IDH1KD tx	IL1B secr inh	ELG1 DNA repair	HT1080NT lethal	TDP1 cell noCPT	DT40 TDP1 CPT
CCCCCC1CC(=O)NC1(C(=O)OCC)C(=O)OCC (stereo not given)	3%	-64*	.	-1%	-2%	22%
CCC1C(=O)n2nc(-c3ccccc3)cc2N=C1C (stereo not given)	-5%	25	?	-11%	10µM*	8.2µM*
Cc1cc2oc(C(=O)Nc3ccc(S(=O)(=O)Nc4onc(C)c4C)cc3)cc(=O)c2cc1C	.	.	.	.	-1%	11%
COc1ccc2c(CN3CCN(c4ccccc4OC)CC3)cc(=O)oc2c1	-5%	-8	.	1%	15µM*	?
Cc1ccc(-n2nc3c(N4CCC(C(=O)N5CCN(C)CC5)CC4)nnc(C)c3c2C)cc1	-24%	-18	-5%	-25%	-13%	-21%
O=C(c1ccc(Cl)cc1)c1cc([N+](=O)[O-])ccc1N1CCOCC1	1.2µM*	45	4%	1.5µM*	0.82µM*	0.73µM*
CCOC(=O)C1(CCCc2ccccc2)CCN(C(=O)C2CCCN(C(N)=O)C2)CC1 (stereo not given)	4%	5	-19%	3%	-6%	-3%
COc1ccccc1NC(=O)c1c(C)cc(C)nc1SCC(=O)c1ccc(Cl)cc1	.	.	.	.	-25%	-27%
CCCCn1c(-c2ccccc2C)nc2cc3[nH]c(=O)c(C(C)C)nc3cc21	-6%	-26	-4%	-26%	?	21µM*
O=c1[nH]c2cc3c(cc2cc1C(c1nnnn1Cc1ccccc1)N1CCCc2ccccc21)OCO3 (stereo not given)	?	28	0.65µM*	-27%[9.24 µM]	23µM*	21µM*
Cc1cc(C)n2ncc(/C(N)=N/OC(=O)Nc3ccccc3)c2n1	14%	10	?	10%	-17%	1%
COc1ccc(NC(=O)c2cccc([N+](=O)[O-])c2)cc1	14%	-17	?	13%	-1%	5%
CC(Nc1nc(-c2cccnc2)nc2ccccc12)c1ccc(F)cc1 (stereo not given)	?	-68*	?	-27%	18µM*	26µM*
CCOCCCN(Cc1ccco1)C(=O)c1cc2c(=O)[nH]c3ccc(C)cc3c2s1	-23%	-6	16µM*	-20%	12µM*	23µM*
O=C(Cc1ccc(Cl)cc1Cl)OCC(=O)N1CCN(C(=O)c2ccco2)CC1	7%	-7	-5%	-1%	-17%	13%
CC1C(=O)N(Cc2cccc(F)c2)c2ccccc2N1C(=O)c1ccccc1 (stereo not given)	-14%	-14	23µM*	-26%	15µM*	?
CCC/C=C/c1ccc(CN2C(CC(C)C)C(=O)N(Cc3cn(CCOCOC)nn3)CCS2(=O)=O)cc1 (stereo not given)	8%	-14	.	1%	-27%	-15%
